Source: PubChem BioAssay (NCI)
The panel holds about 83,000 compounds, 20% with a hit somewhere; the sample as a whole holds those more often.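 Results are percent growth after 48 hours of single-concentration exposure. 100 means growth as in untreated cells, lower positive values show inhibition; negative values down to -100 show cell death.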 Values without a mark were called inactive. Calls of active or inactive are those of the source. How the source made its calls: active means growth percent below 10; inactive means the rest.

Tested on: HOP-92 NSCLC
Assay: NCI-60 one-dose screen, 48 h (100 = growth as untreated, 0 = no growth, -100 = all killed)
Settings: 10 µM

Structure (SMILES) | growth
CC(C)N(CCOc1cccc(-c2nc3sccn3c2-c2ccnc(S(C)(=O)=O)n2)c1)C(C)C | 43.5%
O=C(CSc1nnc(-c2ccc(Cl)cc2)o1)Nc1ccc(C(=O)/C=C/c2ccc(Cl)cc2)cc1 | 106%
CC[C@@H](C(=O)[C@@H](C)[C@@H](O)[C@H](C)[C@@H]1O[C@@H]([C@@H](CC)C(=O)N(CC)CC)CC[C@@H]1C)C1O[C@]2(C=CC(=O)[C@]3(CC[C@@](C)([C@H]4CC[C@](O)(CC)[C@H](C)O4)O3)O2)[C@H](C)C[C@@H]1C (some centres not stated) | -17.2% (active)
COc1ccc(-c2onc(N)c2-c2cc(OC)c3c(c2)OCO3)cc1 | 63.9%
CCN(CC)CCOc1cccc2c1C(=O)c1cccc(OCCN(CC)CC)c1C2=O | 36.5%
COc1cc(/C=C/c2cc(/C=C/c3ccc(O)c(OC)c3)n(C(=O)Nc3ccc(C)cc3)n2)ccc1O | -15.4% (active)
CCOC(=O)c1cc(C(=O)c2ccc(F)cc2F)n2ccccc12 | 47.1%
COc1cc2c(cc1NC(=O)C(Cl)Cl)-c1ccc(NC(=O)C(Cl)Cl)cc1C2 | 40.2%
COc1ccc(-c2cc(-c3ccccc3)nc(SCCCC(=O)NO)n2)cc1 | -13.4% (active)
O=S(=O)(Oc1ccc(-c2ccc3sccc3c2)cc1)c1ccc(F)cc1 | 105%
COc1cc(-c2nn(-c3ccc(NC(=O)NCCCNC(=O)c4ccccc4)cc3)cc2-c2ccncc2)ccc1Cl | -0.43% (active)
CN(C)CCCOc1ccc(OCCCN(C)C)c2c1C(=O)c1ccccc1C2=O | -0.93% (active)
COc1cccc(C2C(C#N)=C(N)Oc3cc(N)ccc32)c1 (configuration not stated) | 36.9%
COc1cc(/C=C/c2cc(/C=C/c3ccc(O)c(OC)c3)[nH]c(=O)n2)ccc1O | 33.7%
COc1ccc2nc(-c3ccc(Cl)cc3)cc(-c3nnc(SC/C(=N\O)c4ccccc4)n3-c3ccccc3)c2c1 | 95.4%
CCOC(=O)CN(c1sc(C)c(C)c1C(=O)OCC)S(=O)(=O)c1ccc(C)cc1 | 85.2%
COc1ccc(/C=C2/SC(=S)NC2=O)c(OC)c1OC | 36.8%
CC(C)(C)OC(=O)N1CCc2c(sc3ncnc(N/N=C/c4ccccc4Br)c23)C1 | 80.8%
NC(CSC(c1ccccc1)(c1ccccc1)c1cccc2ccccc12)C(=O)O (configuration not stated) | 81.6%

Structure (SMILES) | growth
CN(C)CCCOc1ccccc1NC1=C(Cl)C(=O)C(Nc2ccccc2OCCCN(C)C)=C(Cl)C1=O | -57.1% (active)
NS(=O)(=O)c1ccc(Br)cc1 | 94%
CN(C)CCCOc1ccc(NC2=C(Cl)C(=O)C(Nc3ccc(OCCCN(C)C)cc3)=C(Cl)C2=O)cc1 | -74.9% (active)
COc1ccc(-c2n[nH]nc2-c2cc(OC)c3c(c2OC)OCO3)cc1 | 8.78% (active)
C=CCn1c(SCC(=O)Nc2ccc(C(=O)/C=C/c3cc(OC)c(OC)c(OC)c3)cc2)nnc1-c1cc(-c2ccc(Cl)cc2)nc2ccccc12 | 83%
COc1ccc(C2=Cn3c(CCC(=O)c4nc5ccccc5[nH]4)nnc3SC2)cc1 | 77.5%
CCN1CCN(CCC(=O)Nc2cccc(-n3cc(-c4ccncc4)c(-c4ccc(Cl)c(OC)c4)n3)c2)CC1 | 6.07% (active)
N#CCc1csc(Cc2ccccc2)n1 | 117%
Cc1[nH]c2ccccc2c1/C=N/Nc1ncnc2sc3c(c12)CCN(CC(=O)OC(C)(C)C)C3 | 61.2%
CCCc1cn(CC(=O)Nc2nc3ccccc3s2)nn1 | 109%
C/C=C/CSC(C)(C)C(=O)NC | 104%
Cc1ccc(Cl)cc1NC(=O)CCl | 92.1%
CCOC(=O)c1cc(C(=O)c2ccc(OC)c(OC)c2)n2c1ccc1ccc3cccnc3c12 | 18.9%
Cc1c(Cl)cccc1NC(=O)CCCl | 103%
Cc1ccc(NCCNCC(C)(C)O)c2c(=O)c3ccc(Cl)cc3sc12 | 21%
OCC1OC(n2cnc3c(NCc4ccco4)ncnc32)C(O)C1O (configuration not stated) | -10.8% (active)
NS(=O)(=O)Oc1ccc(NC(=O)C2CCCCCC2)cc1 | 98.9%
COc1cc(-c2nn(-c3ccc(NC(=O)NCCNS(=O)(=O)c4ccc(F)cc4)cc3)cc2-c2ccncc2)ccc1Cl | -6.87% (active)
